Compound activity: PubChem BioAssay, National Center for Advancing Translational Sciences (NCATS)
MARV entry inh = Marburg virus entry inhibition; Marburg virus pseudotyped entry inhibition, cell reporter; Potency, µM (titrated, usually from 37.8 µM), without a hit: top-dose activity change, negative = inhibition, hits mostly inhibitors; hit rate 1.8% among 300,000; calls by dose curve; tested in HEK293 cells; also: potency is read from the fitted curve at half-maximal effect; % is scaled to controls: 0 for no effect and ±100 for the full control effect
Shiga inhibitor = blocks Shiga toxin action in Vero cells; Vero cells, Shiga toxin protein synthesis inhibition reporter; inhibition, % at 38.7 µM; hit rate 9.2% among 290,000; AID 2315; in the data active = inhibition mostly above about 28%, no sharp cut-off; inactive = mostly below about 43%; also: 0% is about no effect
Pf growth 48h = P. falciparum growth inhibition at 48 hours (one generation); P. falciparum luciferase growth in erythrocytes, 48 h; Potency, µM (series often up to 28.7 µM), inactives show at the top dose activity change, negative = inhibition, usual class: inhibitors; hit rate 5.9% among 310,000; also: potency is read from the fitted curve at half-maximal effect; % is scaled to controls: 0 for no effect and ±100 for the full control effect
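Luciferase-expressing parasites in RBCs, 2% Hct / 0.1% parasitemia final; RPMI 1640 + 0.5% Albumax; 37 C, 5% CO2, one generation; luminescence read-out, lower signal = inhibition.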
Lassa entry inh = blocks Lassa virus binding to or entry into cells; hit rate 1.2% among 300,000; Potency, µM (titrated, usually from 37.9 µM), for inactives: at the highest dose activity change, negative = inhibition, hits mostly inhibitors; Lassa virus pseudotype entry inhibition, cell reporter; calls by dose curve; tested in HEK293 cells; also: potency is read from the fitted curve at half-maximal effect; % is scaled to controls: 0 for no effect and ±100 for the full control effect; nearly all actives have a fitted effect of over 50% in size
Pf growth 96h = inhibits malaria parasite growth, 96 h | P. falciparum luciferase reporter growth, 96 h | Potency, µM (doses to about 28.7 µM), for inactives: top-dose activity change, negative = inhibition, hits mostly inhibitors | AID 504834 | hit rate 6.9% among 320,000; also: potency is read from the fitted curve at half-maximal effect; % is scaled to controls: 0 for no effect and ±100 for the full control effect
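P. falciparum expressing integrated firefly luciferase, in erythrocytes at 2% hematocrit, 0.05% parasitemia, incubated with compounds 96 h at 37 C, 5% CO2. Growth inhibition read as loss of luminescence; two-generation exposure targets delayed-death apicoplast inhibitors.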
Cycloheximide cs = affects cycloheximide protein synthesis inhibition readout, counter-screen. hit rate 12% among 300,000. cell reporter, cycloheximide protein synthesis inhibition counterscreen. max response, %. AID 2314; in the data active = max response mostly above about 13%, no sharp cut-off; inactive = mostly below about 14%; also: read at 38.3 µM for the half of the compounds with a filed dose; 0% is about no effect
Active calls of the source: *; [ ] = another dose, or the depositor's remark. Hits are enriched below; roughly 19% of the tested compounds scored in any of these assays. Unless noted, calls follow the shape of the dose curve; as a rule, active = well fitted inhibition curve with a large enough effect; inconclusive = small, poorly fitted or top-dose-only effect, or another doubt; inactive = no such curve, though single readings can be large or run the other way.

What do the screens show for `CC(=O)Nc1c(C(=O)Nc2ccc3c(c2)OCO3)oc2ccccc12`?
Shiga inhibitor: 114*; Pf growth 48h: 252%; Pf growth 96h: 268%; Cycloheximide cs: 42*

What do the screens show for `CCOC(=O)c1cnn(-c2nc(-c3ccccc3)cs2)c1C(F)(F)F`?
MARV entry inh: -3%; Shiga inhibitor: 28; Pf growth 48h: 35%; Lassa entry inh: -12%; Pf growth 96h: 77%; Cycloheximide cs: 2

What do the screens show for `O=C(NCC1CC1)c1ccc(Oc2cc(Cl)cc(Cl)c2)o1`?
Shiga inhibitor: 3; Pf growth 48h: 12µM*; Pf growth 96h: 9.3µM*; Cycloheximide cs: 1

What do the screens show for `CC(=O)c1cccc(NC(=O)C2CCN(C(=O)c3cnn(-c4ccccc4)c3-n3cccc3)CC2)c1`?
MARV entry inh: -18%[46.1 µM]; Lassa entry inh: 0%[46.1 µM]

What do the screens show for `O=[N+]([O-])c1cc2c(cc1CN1CCN(c3ccccc3)CC1)OCO2`?
Pf growth 48h: 30%; Pf growth 96h: inconclusive; Cycloheximide cs: 35*

How did COC(=O)CSC1=C(C#N)C(c2ccc(F)cc2)CC(=O)N1 (stereo not given) do in these assays?
Shiga inhibitor: -9; Pf growth 96h: -9%; Cycloheximide cs: 2

Results for O=C(OCc1ccc(Cl)cc1Cl)c1ccncc1 ?
MARV entry inh: 13%; Shiga inhibitor: -16; Pf growth 48h: -10%; Lassa entry inh: 1%; Pf growth 96h: 5%; Cycloheximide cs: 6

Results for COc1ccc(N2CCN(/C(=N\S(=O)(=O)c3ccc(C)cc3)Nc3nc(C)cc(C)n3)CC2)cc1 ?
MARV entry inh: -17%; Shiga inhibitor: 1; Lassa entry inh: 8.2µM*; Pf growth 96h: inconclusive; Cycloheximide cs: 0

Results for COc1cc(C(=O)Nc2ccc(C#N)cc2)c([N+](=O)[O-])cc1OC ?
MARV entry inh: -21%[46.1 µM]; Shiga inhibitor: 3; Pf growth 48h: 8%; Lassa entry inh: 3%; Pf growth 96h: 10µM*; Cycloheximide cs: -1

Results for Cc1cc(C(=O)NNc2ccc(F)cc2)no1 ?
MARV entry inh: 15%; Shiga inhibitor: -9; Pf growth 48h: 3%; Lassa entry inh: -8%; Pf growth 96h: 16%; Cycloheximide cs: 2

How did O=c1c2ccccc2nc(SCc2cc(=O)n3ccsc3n2)n1CCCO do in these assays?
MARV entry inh: 1%; Shiga inhibitor: 5; Pf growth 48h: -25%; Cycloheximide cs: 7

How did NC(=O)c1sc2nc3c(c(-c4ccc(Cl)cc4)c2c1N)CCCC3 do in these assays?
MARV entry inh: inconclusive; Shiga inhibitor: -19; Pf growth 48h: -8%; Lassa entry inh: -21%; Cycloheximide cs: -3

How did COc1cc2oc(=O)cc(-c3ccc(-c4ccc(C#N)cc4)cc3)c2c(OC)c1OC do in these assays?
Shiga inhibitor: inactive; Cycloheximide cs: 6

Results for CCOC(=O)C1=C(c2ccccc2)NC(SCC(=O)Nc2ccc(C)cc2)=C(C#N)C1c1ccco1 (stereo not given) ?
MARV entry inh: inconclusive; Shiga inhibitor: 45; Pf growth 48h: inconclusive; Lassa entry inh: -24%; Cycloheximide cs: 9

What do the screens show for `CC(=O)Nc1ccc(N/C=C2/CCCC2=O)cc1`?
MARV entry inh: inconclusive; Shiga inhibitor: 49*; Pf growth 48h: 28%; Lassa entry inh: 18%[46.1 µM]; Pf growth 96h: 0%; Cycloheximide cs: 11*

How did O=c1[nH]c(C2CCN(S(=O)(=O)/C=C/c3ccccc3)CC2)nc2c1nnn2Cc1ccc(F)cc1 do in these assays?
MARV entry inh: 7.9µM*; Shiga inhibitor: -2; Pf growth 48h: 1.9µM*; Lassa entry inh: inconclusive; Pf growth 96h: inconclusive; Cycloheximide cs: -4

What do the screens show for `COc1ccc(-c2nnc(SCc3nc4ccccc4c(=O)[nH]3)o2)cc1`?
Shiga inhibitor: 63*; Pf growth 48h: 117%; Pf growth 96h: 108%; Cycloheximide cs: 41*

What do the screens show for `O=C(NNC(=O)c1ccc[nH]1)Nc1cc(Cl)cc(Cl)c1`?
MARV entry inh: 4%[46.1 µM]; Shiga inhibitor: 31; Pf growth 48h: 13%; Lassa entry inh: 2%[46.1 µM]; Pf growth 96h: 39%; Cycloheximide cs: 15*

What do the screens show for `C[C@H](NC(N)=O)C(=O)Nc1ccc(OCc2ccccc2)cc1`?
MARV entry inh: inconclusive; Shiga inhibitor: 66; Pf growth 48h: 385%; Lassa entry inh: 14%[46.1 µM]; Pf growth 96h: inactive; Cycloheximide cs: 59*

How did Cc1ccc[n+](CC(=O)c2ccc(Cl)cc2)c1 do in these assays?
MARV entry inh: 5%; Shiga inhibitor: 35; Pf growth 48h: 4%; Lassa entry inh: inconclusive; Pf growth 96h: 0.83µM*; Cycloheximide cs: 6

What do the screens show for `Cc1c(C(=O)Nc2ccc3nc(N4CCOCC4)sc3c2)oc2ccccc12`?
Pf growth 48h: 10µM*; Pf growth 96h: inconclusive

What do the screens show for `CCOCCCNC(=O)C(c1ccc(Cl)cc1)N1CCN(C(=O)c2ccco2)CC1` (stereo not given)?
MARV entry inh: 21%[46.1 µM]; Shiga inhibitor: -13; Pf growth 48h: -23%; Lassa entry inh: -7%; Pf growth 96h: inconclusive; Cycloheximide cs: 1

What do the screens show for `COCCNC(=O)C1(C)C=CC2(CCCCC2)N1C(=O)c1ccccc1` (stereo not given)?
MARV entry inh: -5%; Shiga inhibitor: -11; Pf growth 48h: 4%; Lassa entry inh: 8%; Pf growth 96h: -17%; Cycloheximide cs: -2

Results for Cc1cc(-c2ccc(C)c(S(=O)(=O)NCc3ccc(Br)cc3)c2)on1 ?
Shiga inhibitor: -3; Pf growth 48h: 2%; Pf growth 96h: -3%; Cycloheximide cs: -2

How did O=C(O)c1cccc(-n2c(O)c(C=C3N=c4ccccc4=N3)sc2=S)c1 do in these assays?
Shiga inhibitor: 18; Pf growth 48h: 12µM*; Pf growth 96h: inconclusive; Cycloheximide cs: -2

What do the screens show for `NC(=S)Nc1cccc2cccnc12`?
MARV entry inh: 19%; Shiga inhibitor: 15; Pf growth 48h: 7%; Lassa entry inh: 1%; Pf growth 96h: inconclusive; Cycloheximide cs: 4

How did COc1ccccc1N1CCN(CCCCNC(=O)c2ccc3ccccc3c2)CC1 do in these assays?
MARV entry inh: 8.9µM*; Pf growth 48h: inconclusive; Pf growth 96h: 4.1µM*

Results for CCOC(=O)N1CCC(N2CCN(Cc3ccccc3)C(CCO)C2)CC1 (stereo not given) ?
MARV entry inh: 4%[46.1 µM]; Shiga inhibitor: -3; Pf growth 48h: 8%; Lassa entry inh: 0%[46.1 µM]; Pf growth 96h: inconclusive; Cycloheximide cs: -1

Results for Cn1nccc1C(=O)Nc1sc2c(c1C(N)=O)CCCC2 ?
MARV entry inh: 2%[46.1 µM]; Shiga inhibitor: 58*; Pf growth 48h: 31%; Lassa entry inh: 14%; Pf growth 96h: 2%; Cycloheximide cs: 31*
